Source: PubChem
Dicer processing: human Dicer pre-microRNA cleavage inhibition. Q9UPY3. cat-ELCCA pre-miR-21 Dicer processing, chemiluminescence; hits give high values. z-score at 25 µM. 47,000 tested, 6% active. AID 1347074; in the data active = z-score above about 3, passing the limit was not always enough;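 note: plate controls were vehicle for no effect and no enzyme for full effect; higher signal means more uncleaved substrate so more Dicer inhibition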
Target sequence (Q9UPY3 whole entry, looked up): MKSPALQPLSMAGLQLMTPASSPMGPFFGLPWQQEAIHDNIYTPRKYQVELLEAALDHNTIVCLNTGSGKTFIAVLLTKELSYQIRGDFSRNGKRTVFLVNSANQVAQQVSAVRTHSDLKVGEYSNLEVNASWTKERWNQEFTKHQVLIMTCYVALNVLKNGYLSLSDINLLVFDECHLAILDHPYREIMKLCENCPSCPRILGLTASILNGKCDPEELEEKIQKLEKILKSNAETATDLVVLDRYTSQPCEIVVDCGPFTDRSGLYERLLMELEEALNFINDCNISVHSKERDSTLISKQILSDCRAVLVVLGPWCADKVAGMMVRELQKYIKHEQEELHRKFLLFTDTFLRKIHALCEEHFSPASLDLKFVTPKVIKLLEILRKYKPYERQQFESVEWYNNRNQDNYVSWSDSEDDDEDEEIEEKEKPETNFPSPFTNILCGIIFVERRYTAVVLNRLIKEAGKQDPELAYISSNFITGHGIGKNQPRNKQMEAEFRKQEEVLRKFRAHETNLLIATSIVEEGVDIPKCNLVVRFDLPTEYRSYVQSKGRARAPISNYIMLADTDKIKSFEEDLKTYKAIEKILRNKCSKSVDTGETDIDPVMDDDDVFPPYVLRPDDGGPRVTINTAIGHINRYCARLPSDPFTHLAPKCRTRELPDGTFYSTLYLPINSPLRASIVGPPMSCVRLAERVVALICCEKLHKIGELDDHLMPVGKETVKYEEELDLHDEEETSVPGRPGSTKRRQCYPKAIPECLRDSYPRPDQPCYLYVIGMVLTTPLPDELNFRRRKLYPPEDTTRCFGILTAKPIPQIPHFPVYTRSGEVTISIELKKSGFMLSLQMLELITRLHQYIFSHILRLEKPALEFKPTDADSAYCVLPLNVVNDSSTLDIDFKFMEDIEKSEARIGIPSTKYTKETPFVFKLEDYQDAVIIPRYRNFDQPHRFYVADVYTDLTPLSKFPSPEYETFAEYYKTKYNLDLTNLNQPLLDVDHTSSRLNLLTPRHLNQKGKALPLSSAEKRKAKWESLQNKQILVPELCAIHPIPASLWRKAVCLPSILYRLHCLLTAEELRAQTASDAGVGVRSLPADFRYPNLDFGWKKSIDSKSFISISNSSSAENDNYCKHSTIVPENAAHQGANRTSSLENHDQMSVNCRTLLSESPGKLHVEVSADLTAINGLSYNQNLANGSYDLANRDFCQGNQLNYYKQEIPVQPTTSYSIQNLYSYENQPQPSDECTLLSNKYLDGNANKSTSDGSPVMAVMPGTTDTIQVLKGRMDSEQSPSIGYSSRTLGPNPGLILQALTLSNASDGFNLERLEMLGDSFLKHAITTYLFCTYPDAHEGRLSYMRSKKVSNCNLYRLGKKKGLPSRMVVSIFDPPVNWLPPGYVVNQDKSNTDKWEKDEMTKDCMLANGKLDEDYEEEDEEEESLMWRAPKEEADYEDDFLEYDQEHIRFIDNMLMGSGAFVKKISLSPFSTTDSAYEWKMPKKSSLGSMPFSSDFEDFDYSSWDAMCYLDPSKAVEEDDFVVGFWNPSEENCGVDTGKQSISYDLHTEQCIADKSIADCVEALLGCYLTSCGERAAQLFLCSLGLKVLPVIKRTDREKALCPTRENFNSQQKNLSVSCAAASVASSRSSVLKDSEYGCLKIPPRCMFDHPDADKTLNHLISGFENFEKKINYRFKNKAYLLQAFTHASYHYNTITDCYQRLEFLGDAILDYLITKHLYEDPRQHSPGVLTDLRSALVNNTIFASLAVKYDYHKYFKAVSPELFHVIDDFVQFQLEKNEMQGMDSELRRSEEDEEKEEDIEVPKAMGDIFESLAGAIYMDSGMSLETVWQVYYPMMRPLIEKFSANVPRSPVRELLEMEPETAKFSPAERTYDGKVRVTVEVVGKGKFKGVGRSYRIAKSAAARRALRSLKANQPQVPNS
Numbers without * were called inactive. This is one part of a sample in which hits are shown more often than they occur.

SMILES | Dicer processing
c1cc(-c2nc3ccccc3o2)cc(-c2nc3ccccc3o2)c1 | 2.8
COc1ccccc1C1CCN(Cc2ccc3c(c2)CCC(C)(C)O3)CC1 | -1.3
NC(N)=NC(N)=Nc1ccccc1Oc1ccc(Cl)cc1Cl | -0.48
Cc1cccc(C)c1NC(=S)NNC(=O)c1cccnc1 | -0.05
O=C(CSCCS(=O)(=O)c1ccccc1)NCc1ccccc1 | -0.8
O=C1CN(CC(=O)N2CCN(c3ccc(F)cc3)CC2)c2ccccc2O1 | -3.2
COc1cc(Sc2ccc(Cl)cc2)ccc1[N+](=O)[O-] | -0.52
C=CCOc1ccc(/C(O)=C2/C(=O)C(=O)N(CCCN(C)C)C23C(=O)N(C)c2ccccc23)cc1C (stereo not drawn) | 2.5
Cc1ccc(C2Nc3ccccc3NC3=C2C(=O)CC(C)(C)C3)c(O)c1 (stereo not drawn) | 1.3
COc1cc(C(=O)NC2CCCCC2)cc(OC)c1OC | -2.5
CCOC(=O)C1CN(c2ccc(C)cc2)CC1=O (stereo not drawn) | -2.7
COc1ccc(-c2nnc(SCCC(=O)O)n2C)cc1 | 0.07
COc1ccc(-c2n[nH]c(C)c2-c2ccc(F)cc2)c(O)c1 | 1.6
CCc1cccc(C)c1NC(=O)Nc1ccc(S(=O)(=O)Nc2cc(C)on2)cc1 | -0.23
COc1ccc(Br)c(C(=O)/C(C#N)=C/c2cccs2)c1 | 0.78
COC(=O)c1sc(-c2ccc(Cl)cc2)cc1NC(=O)c1cc(C)nn1C | -0.98
COCc1cc(=O)n2[nH]c(-c3ccc(OC)cc3)cc2n1 | 0.84
Fc1ccc(/C=N/Nc2nc(-c3ccccc3)cs2)cc1 | 6.8*
Cc1ccc(C)c(Nc2nnc(-c3ccc(C)c(S(=O)(=O)NCCO)c3)c3ccccc23)c1 | 0.3
CC(=O)NC1CCN(C(=S)Nc2cc(Cl)ccc2Cl)CC1 | -0.4
O=C(NCc1ccco1)c1cnn2c1NC(c1ccc(Br)cc1)CC2C(F)(F)F (stereo not drawn) | 5*
COc1ccc2nc(C)cc(Cl)c2c1 | 2.7
CSc1ccccc1NC(=O)c1cc2n(n1)C(C(F)(F)F)CC(c1ccco1)N2 (stereo not drawn) | -0.22
Cc1cccc(Oc2coc3cc(OCC(=O)OCc4ccccc4)ccc3c2=O)c1 | -1.4
CC1=C(C(=O)OCCOC(C)C)C(c2ccc(N(C)C)cc2)C2=C(CCCC2=O)N1 (stereo not drawn) | -0.03
SMILES | Dicer processing
O=C(CSc1nc2ccccc2s1)N1CCc2ccccc21 | 1.4
O=C(Nc1cccc(O)c1)c1cc2n(n1)C(C(F)(F)F)CC(c1ccco1)N2 (stereo not drawn) | 3.3*
CCN1C(=O)C(O)(CC(=O)c2cccs2)c2ccccc21 (stereo not drawn) | 0.2
CCOC(=O)Nc1nc2ccc(C)cc2s1 | 0.79
CC(C)(C)OC(=O)N[C@@H](Cc1ccccc1)C(=O)OCc1ccc(CC(=O)O)cc1 | 0.83
Cc1c(O)c(=O)n(-c2ccccc2)n1C | 0.57
Cc1nn(-c2ccccc2)nc1C(=O)ONC(=O)c1ccco1 | 2.5
O=C(NCC(c1ccccc1)c1c[nH]c2ccccc12)C(F)(F)F (stereo not drawn) | -0.74
O=C(c1ccc(Cl)cc1)n1ccc(-c2ccc(C#Cc3ccccc3)s2)n1 | 0.18
CC(C)c1ccc(NC(=O)CSc2nc3cc(C(F)(F)F)ccc3n2C(C)C)cc1 | -0.58
OC(CN1CCOCC1)Cn1c2ccc(Br)cc2c2cc(Br)cc(Br)c21 (stereo not drawn) | 0.42
CCOC(=O)CSCc1noc(COc2ccc(Cl)cc2Cl)n1 | -0.51
Cn1ncc2c(NNS(=O)(=O)c3ccc(Cl)cc3)ncnc21 | 0.88
Nc1ccc(CCc2nc3ccccc3o2)cc1 | 6.6*
COc1ccc(-c2cc(-c3ccccc3)[nH]c(=O)c2C#N)cc1 | -1.3
CCOC(=O)C(=CNc1nc2ccc(F)cc2s1)C(=O)OCC | 0.63
CCOc1ccc(C2c3c(oc4ccccc4c3=O)C(=O)N2c2ccc(C)cn2)cc1 (stereo not drawn) | 3.6*
FC(F)(F)c1cc(N2CCCC2)c2cccc(Cl)c2n1 | -0.04
CC1(O)CC(c2ccccc2)SC(c2ccccc2)C1 (stereo not drawn) | 0.18
COc1ccc(OC)c(Sc2ccc([N+](=O)[O-])cc2)c1 | 4.5*
CC1(C)CC(=O)C2=C(C1)c1c(ccc3ccccc13)NC2c1ccccc1 (stereo not drawn) | 3
CNC(=S)N(CCS(=O)(=O)c1ccc(Cl)cc1)Cc1cccs1 | 3.2*
CCCc1n(CC(O)COc2cccc(C)c2)c2ccccc2[n+]1C (stereo not drawn) | -0.27
O=C(NCCNc1ccc(C(F)(F)F)cn1)Nc1ccccc1Cl | -0.79
Cc1ccccc1NC(=S)N1CC(C)OC(C)C1 (stereo not drawn) | -1.1
SMILES | Dicer processing
CCOC(=O)c1ccc(-n2sc3c(c2=S)-c2ccccc2NC3(C)C)cc1 | 0.62
COC(=O)c1cnc(NNC(=O)c2ccc(F)cc2)nc1C(F)(F)F | 0.47
CCOc1ccc2nc(NC(=O)c3ccc([N+](=O)[O-])o3)sc2c1 | 1
CC(C)OC(=O)c1cccc(C(=O)Oc2ccc(Br)cc2)n1 | 4.4*
Cc1ccc(C2c3c(oc4ccccc4c3=O)C(=O)N2c2ccccn2)cc1 (stereo not drawn) | 0.91
Cc1cc(S(=O)(=O)Nc2cccnc2)c(C)cc1Cl | -0.28
CCOc1ccc(S(=O)(=O)Nc2cc(Cl)c3oc4c(c3c2)C(=O)CCC4)cc1 | 1.2
CCN(Cc1ccccc1)c1nc2c([nH]1)c(=O)n(C)c(=O)n2C | 0.47
O=C(c1ccc(Cl)cc1Cl)n1nccc1-c1ccc(-c2ccc(F)cc2F)o1 | -0.19
O=C(NC(=S)Nc1ccccc1Cl)c1ccccc1 | 2.7
O=C(NNc1nc(-c2cc3ccccc3o2)cs1)c1ccc(Cl)cc1 | 8
COc1cc(OC)cc(C(=O)Nc2nc3c(s2)Cc2cc(OC)ccc2-3)c1 | -0.47
O=C(c1nn2c(c1Cl)NC(c1ccccc1)CC2C(F)(F)F)N1CCCCC1 (stereo not drawn) | 5.6*
COc1cccc(/C=C2/SC(=S)N(C)C2=O)c1O | 7.7*
CN(C)NC(=O)Nc1csnc1-c1c(Cl)cccc1Cl | -0.29
CC1CC(NC(=S)NC(=O)c2ccc(Cl)cc2Cl)CC(C)(C)C1 (stereo not drawn) | -0.14
Nc1ncnc2sc3c(c12)CCCCC3 | 1.7
O=C(Nc1ccc(Br)cc1)c1cc2n(n1)C(C(F)(F)F)CC(c1cccs1)N2 (stereo not drawn) | 0.96
CCCc1nn(C)cc1C(=O)NCC(=O)OCC | 4.8*
CC(C)(CO)NC(=S)Nc1cccc(F)c1 | -0.02
CCCN(CCC)C1=C(C(=O)c2ccccc2)N(CC(N)=O)S(=O)(=O)c2ccccc21 | 3.5*
c1ccc(-c2cc3ccccn3c2)cc1 | 0.48
COc1cccc(C2Sc3ccccc3NC3=C2C(=O)c2ccccc23)c1OC (stereo not drawn) | 3.6*
CCOC(=O)c1cc2c(Cl)cc(Cl)cc2n1C(=O)OC(C)(C)C | -2.3
CN1CCN(CN2C(=O)C3(OCCO3)c3ccccc32)CC1 | -0.52
SMILES | Dicer processing
COc1ccc(-c2nc(SCc3ccccc3)nc(SC)c2C#N)cc1 | -0.17
CC1=C(C(=O)OCCOc2ccccc2)C(c2coc3ccccc3c2=O)C2=C(CC(C)(C)CC2=O)N1 (stereo not drawn) | 3.4*
Cc1cccc(Nc2nc(-c3ccncc3)cs2)n1 | 2.1
OCCNCC(O)Cn1c2ccccc2c2ccccc21 (stereo not drawn) | 4.5*
CN(/C=C/c1nnnn1-c1ccccc1)CCN(C)/C=C/c1nnnn1-c1ccccc1 | 0.34
CSc1nnc(Nc2ccc(Cl)cc2Cl)s1 | 3.9*
CCOC(=O)c1c(CN2CCOCC2)oc2ccc(OC)cc12 | 3.5*
S=C(Nc1ccccc1Cl)N1CCCc2ccccc21 | 3.8*
CC1CN(c2ccc(Oc3nc4c(Cl)cc(Cl)cc4s3)c([N+](=O)[O-])c2)CC(C)O1 (stereo not drawn) | 0.76
Cc1cc(S(=O)(=O)NN(C)c2cccc(Cl)c2C#N)cc(C)c1F | -0.13
CCOc1ccc2c(c1)C(C)=CC(C)(C)N2S(=O)(=O)c1ccc(Cl)cc1 | 0.79
COc1ccc(C(=O)CSc2nc(O)cc(=O)[nH]2)cc1 | -2.6
CCOC(=O)COc1ccc(C)cc1C(=O)c1ccn2nc(-c3ccc(OC)cc3)cc2n1 | -6.9
Cc1ccc(CS/C(N)=N/N)cc1 | -2.7
COCCOc1nc2c(c(=O)n(C)c(=O)n2C)n1CCc1ccccc1 | 1.6
CCOc1cc(C(Nc2cc(C)ccn2)c2ccc3cccnc3c2O)ccc1O (stereo not drawn) | 14*
